# Source: the supplement of paper PMC6411743
# ± gives the standard deviation of the averaged measurements. The full data set covers some 5,400 targets. This sample favours those with the largest changes.
# Biological target: T1, UniProt Q9NPI1|Q9NPI1-2
# T1 sequence (whole entry): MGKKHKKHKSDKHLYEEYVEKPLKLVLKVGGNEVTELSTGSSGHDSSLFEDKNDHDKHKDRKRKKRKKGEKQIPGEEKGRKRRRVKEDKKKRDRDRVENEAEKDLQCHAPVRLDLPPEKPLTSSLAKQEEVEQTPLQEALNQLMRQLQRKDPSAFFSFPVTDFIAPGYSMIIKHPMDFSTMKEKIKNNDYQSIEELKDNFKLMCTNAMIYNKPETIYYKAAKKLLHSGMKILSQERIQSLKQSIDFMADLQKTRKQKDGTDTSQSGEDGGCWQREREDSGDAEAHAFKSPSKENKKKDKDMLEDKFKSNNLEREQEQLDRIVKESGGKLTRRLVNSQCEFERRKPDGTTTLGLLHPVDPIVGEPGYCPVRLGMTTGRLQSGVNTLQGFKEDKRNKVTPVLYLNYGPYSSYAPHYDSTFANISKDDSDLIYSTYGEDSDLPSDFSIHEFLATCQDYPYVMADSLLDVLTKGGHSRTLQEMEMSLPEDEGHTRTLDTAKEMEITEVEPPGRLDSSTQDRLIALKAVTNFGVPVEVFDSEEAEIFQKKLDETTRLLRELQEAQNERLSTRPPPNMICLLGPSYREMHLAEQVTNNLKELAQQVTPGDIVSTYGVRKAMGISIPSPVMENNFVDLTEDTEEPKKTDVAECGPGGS
# Test: NP40-soluble protein abundance relative to vehicle (solubility fold change) (ratio); higher = more soluble protein in presence of GTP
# Description: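 Solubility proteome profiling in Jurkat crude lysate. Lysate was treated with Mg-GTP (0.1-10 mM) for 10 min at room temperature and 3 min at 37 °C, then solubilised with 0.8% NP40 and benzonase, followed by ultracentrifugation. Proteins were quantified by TMT10 LC-MS/MS; the value is the NP40-soluble abundance relative to the NP40-processed vehicle, from 3 independent experiments.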
smiles,measurement,setting,value
Nc1nc2c(ncn2[C@@H]2O[C@H](COP(=O)(O)OP(=O)(O)OP(=O)(O)O)[C@@H](O)[C@H]2O)c(=O)[nH]1 [guanosine triphosphate],NP40-soluble protein abundance,concentration: 0.1mM,1.09 ± 0.029
same,NP40-soluble protein abundance,concentration: 0.5mM,1.11 ± 0.036
same,NP40-soluble protein abundance,concentration: 1mM,1.22 ± 0.041
same,NP40-soluble protein abundance,concentration: 2mM,1.36 ± 0.098
same,NP40-soluble protein abundance,concentration: 4mM,1.4 ± 0.18
same,NP40-soluble protein abundance,concentration: 6mM,1.47 ± 0.2
same,NP40-soluble protein abundance,concentration: 8mM,1.58 ± 0.32
same,NP40-soluble protein abundance,concentration: 10mM,1.56 ± 0.28
